Only some compounds are listed: those with a hit (about 6.5% of all), similar ones and a draw of the others.
Vaccinia Venus: qHTS for Stage-Specific Inhibitors of Vaccinia Orthopoxvirus: Venus Reporter Primary qHTS; Vaccinia virus Venus reporter expression, fluorescence; AID 720580, 2013; Potency, µM (highest dose often 36.5 µM), inactives show at the highest dose activity change, negative = inhibition, usual class: inhibitors; hit rate 0.46% among 330,000; calls by dose curve; tested in A549 cells; also: potency is read from the fitted curve at half-maximal effect; nearly all actives have a fitted effect of over 30% in size
HCMV antiviral: qHTS Assay for inhibitors of the human cytomegalovirus (HCMV); HFF cells, HCMV-luciferase reporter, 72 h; stronger effect = lower value; activity change, negative = inhibition, % at 57.5 µM; hit rate 4.5% among 410,000; AID 1259415, 2018; in the data active = activity change below about -60%; inconclusive = no clear call, values can overlap the other calls; inactive = above about -39%
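Luciferase read-out from HCMV-luciferase-infected HFFs (MOI 1 PFU/cell) 72 h post infection at 37C; compounds added after 16 h cell attachment; activity normalized between buffer-only basal and Salinomycin (10uM) inhibitor controls.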
LASV entry inh: qHTS for Inhibitors of binding or entry into cells for Lassa Virus; Lassa virus pseudotype entry inhibition, cell reporter; Potency, µM (top dose mostly 37.9 µM), without a hit: at the highest dose activity change, negative = inhibition, usual class: inhibitors; hit rate 1.2% among 300,000; AID 540256, 2011; calls by dose curve; tested in HEK293 cells; also: potency is read from the fitted curve at half-maximal effect; nearly all actives have a fitted effect of over 50% in size
VACV mCherry inh: qHTS for Stage-Specific Inhibitors of Vaccinia Orthopoxvirus: mCherry Reporter Primary qHTS. Vaccinia virus mCherry reporter infection, fluorescence. Potency, µM (titrated, usually from 36.5 µM), for inactives: top-dose activity change, negative = inhibition, actives largely listed as inhibitors. hit rate 0.63% among 310,000; calls by dose curve; tested in A549 cells; also: potency is read from the fitted curve at half-maximal effect; nearly all actives have a fitted effect of over 35% in size
MARV entry inh: qHTS for inhibitors of binding or entry into cells for Marburg Virus | Marburg virus pseudotyped entry inhibition, cell reporter | Potency, µM (top dose mostly 37.8 µM), for the others: at the top dose activity change, negative = inhibition, most hits filed as inhibitors | hit rate 1.8% among 300,000; calls by dose curve; tested in HEK293 cells; also: potency is read from the fitted curve at half-maximal effect
FMDV inh: High Throughput Screening for Foot and Mouth Disease Virus Antivirals; FMDV antiviral cell-based qHTS; hit rate 1.2% among 410,000; Potency, µM (top dose mostly 57.9 µM), for the others: top-dose activity change, negative = inhibition, most hits filed as inhibitors; calls by dose curve; tested in HEK293T cells; also: read-out not given here; potency is read from the fitted curve at half-maximal effect; nearly all actives have a fitted effect of over 45% in size
Active calls of the source: *; i = inactive; ? = inconclusive; . = no result given; ! = not active in a repeat; [ ] = dose if it differs, or a comment. % is scaled to controls: 0 for no effect and ±100 for the full control effect.

SMILES	Vaccinia Venus	HCMV antiviral	LASV entry inh	VACV mCherry inh	MARV entry inh	FMDV inh
Clc1cccc(Cl)c1Cn1cnc(=NCc2ccco2)c2[nH]cnc21	.	-71*	-19%	.	?	4%
CC(=O)Nc1cccc2c1Cc1ccccc1-2	.	.	.	.	.	82%
COc1cc(-c2c(-c3cc(OC)c(OC)c(OC)c3)noc2C)ccc1F	?	-94*	.	-7%	.	-23%
COc1ccc(-c2noc(N3CCN(c4cccc(Cl)c4)CC3)n2)cc1OC	-15%	-8	-13%[46.1 µM]	-24%	.	-9%
Cc1noc(COc2ccccc2OC[C@H](O)CNC(C)(C)C)n1	.	.	.	.	-8%	.
COC(=O)c1cc(NC2(c3ccccc3)C(=O)c3ccccc3C2=O)cc(C(=O)OC)c1	9%	11	-1%[46.1 µM]	-7%	.	23%
CC1=C(C)C(=O)C(CCCCC#CCCCC#CCO)=C(C)C1=O	-14%	.	21µM*	i	?	22µM*
CCN(Cc1nc(-c2ccc(OC)c(OC)c2)no1)S(=O)(=O)c1ccc(OC)cc1	-7%	1	0%[46.1 µM]	-5%	-24%[46.1 µM]	?
Cc1ccc(N2CCN(S(=O)(=O)N3CCCCC3)CC2)cc1C	2%	-69*	-4%	-6%	12%[46.1 µM]	-11%
CCSc1nc2ccc(OC)cc2cc1C#N	-3%	46	13%	-14%	?	0%
Cn1c(-c2ccsc2)cc2c(Nc3ccc(Oc4ccccc4)cc3)nccc21	.	-89*	.	.	.	.
O=S(=O)(Nc1ccc(N2CCCCC2)cc1)c1ccc(F)cc1F	-21%	-60*	1%	-25%	-6%	-26%
CC1CC(C)CN(CCCSc2ccccc2)C1 (centres undefined)	-15%	-4	?	-23%	2.9µM*	-2%
COC(C(=O)C(O)C(C)O)C1Cc2cc3cc(OC4CC(OC5CC(O)C(O)C(C)O5)C(O)C(C)O4)c(C)c(O)c3c(O)c2C(=O)C1OC1CC(OC2CC(OC3CC(O)C(OC)C(C)O3)C(O)C(C)O2)C(O)C(C)O1 (centres undefined)	?	-98*	0%	?	-26%	3%
Cc1nnc(N/N=C/c2c(Cl)cccc2Cl)n1N	-16%	-17	1%	-22%	?	-7%
CCOC(=O)[C@]12Cc3ccc(C)cc3[C@H]1N(C1CCCCC1)C(=O)c1cc(OC)ccc12	?	-103*	.	?	.	28µM*
CC(C)CC(N)c1csc(NC(=O)c2cc(C(C)(C)C)nn2Cc2ccccc2)n1 (centres undefined)	13µM*	-96*	.	11µM*	.	?
Cc1ccc([C@@H]2C[C@H]3[C@@H](CN2S(=O)(=O)c2ccc(C)cc2)C(=O)C[C@@H](c2ccccc2)N3S(=O)(=O)c2ccc(C)cc2)cc1	-9%	-12	.	-3%	.	-11%
COC(=O)c1c(NC(=O)COc2cc(C)c(Cl)c(C)c2)sc2c1CCCC2	-8%	6	11%[46.1 µM]	-11%	.	-19%
CN(C)CCO[C@@H](c1ccc(Cl)cc1)c1ccccn1	.	7	.	.	.	-9%
COc1cc(C)nc(OCCNC(=O)COc2ccc(Cl)cc2Cl)n1	-14%	-60*	-6%	.	?	-14%
C[C@@H]1COc2cc(NCCCN3CCOCC3)ccc2S(=O)(=O)N1	.	2	.	.	.	.
COc1ccc(NC(=O)/C(Cl)=C(/Cl)S(=O)Cc2ccccc2Cl)cn1 (centres undefined)	2.8µM*	.	?	2µM*	?	3.2µM*
c1ccc2c(c1)[nH]c1c(N3CCN(C4CCCCC4)CC3)ncnc12	-26%	-2	9%	-20%	?	-23%
CCCCn1nnnc1C(c1cc2ccccc2o1)N1CCN(c2cc(C)nc3ccccc23)CC1 (centres undefined)	-12%	-103*	.	-19%	.	-17%
SMILES	Vaccinia Venus	HCMV antiviral	LASV entry inh	VACV mCherry inh	MARV entry inh	FMDV inh
O=C1CCC/C1=c1\s/c(=C\c2cccnc2)c(=O)n1-c1ccccc1	-6%	-79*	5%	-9%	?	?
CCC(=O)NC(c1ccc([N+](=O)[O-])cc1)c1c(O)ccc2ccccc12 (centres undefined)	.	-29	-15%	.	-25%	0%
COC(=O)C(NC(=O)c1ccc(F)cc1)(Nc1ncc(S(=O)(=O)c2ccc([N+](=O)[O-])cc2)s1)C(F)(F)F (centres undefined)	?	-1	?	11µM*	?	13µM*
COc1ccc(CCn2c(=S)[nH]c(=O)c3nccnc32)cc1OC	-20%	.	.	i	.	.
CCOC(=O)c1nc(Nc2cc(Cl)ccc2OC)c2ccccc2n1	.	-70*	.	.	.	-13%
COc1ccc(CC(NC(C)=O)C(=O)NC2CCN(C(=O)C3CCCCC3)CC2)cc1OC (centres undefined)	-1%	-68*	-5%[46.1 µM]	-9%	6%[46.1 µM]	-9%
[O-]/C(=C(\C(=S)Nc1ccc(SC(F)F)cc1)[n+]1ccccc1)c1ccc(Cl)cc1Cl	-15%	-63*	?	i	?	-8%
CCOC(=O)c1c(CN(C)C)n(-c2ccc(C)cc2)c2cc(Br)c(O)cc12	?	-7	?	?	?	-16%
CCn1c(-c2ccc(N(C)C)cc2)nc2ccccc21	.	-96*	?	.	?	-27%
COc1ccc(NC(=O)c2cccn(Cc3ccc(Cl)cc3)c2=O)c(OC)c1	?	-70*	?	-2%	.	?
COc1ccccc1CNC(=O)CCCn1c(=O)c2cccn2c2ccccc21	-11%	-9	2%[46.1 µM]	i	.	?
CCN1C(=O)CC(CC(=O)N2CCCCC2c2nccs2)(c2ccccc2C)C1=O (centres undefined)	2%	.	.	-9%	.	-11%
CCN(CC)S(=O)(=O)c1cccc(-n2c(O)c(C=Nc3ccccc3C(=O)O)c3ccccc3c2=O)c1	-21%	-79*	.	?	.	-11%
Clc1ccc(/C=C/c2nc3ccccc3[nH]2)c(Cl)c1	.	-5	10µM*	.	?	-85%
CN1CCCN=C1COC(=O)[C@@](O)(c1ccccc1)C1CCCCC1	.	.	.	.	-6%	.
CCN(CC)S(=O)(=O)c1ccc2c(c1)N(CC(=O)NCCCN1CCN(c3cc(C)ccc3C)CC1)C(=O)CO2	-22%	-99*	?	?	.	0%
COCC1=NC2C(=O)N(C)C(=O)N(CC(C)C)C2=N1 (centres undefined)	.	.	.	.	13%	.

Source: PubChem BioAssay (National Center for Advancing Translational Sciences (NCATS))
